DT40 TDP1 no CPT: qHTS for Inhibitors of human tyrosyl-DNA phosphodiesterase 1 (TDP1): qHTS in cells in absence of CPT | DT40 Tdp1-/- hTDP1 cells, no CPT, ATP luminescence, 48 h | Potency, µM (doses to about 46.2 µM), inactives show at the top dose activity change, negative = growth inhibition, usual class: inhibitors | hit rate 15% among 420,000; also: potency is read from the fitted curve at half-maximal effect; nearly all actives have a fitted effect of over 55% in size
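No-CPT arm: Tdp1-/-;hTDP1 DT40 cells (400/well) plus compounds, incubated ≥48 hr at 37 °C. Readout CellTiter-Glo luminescence.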
DT40 TDP1 CPT: growth inhibition of DT40 Tdp1-/-;hTDP1 cells with camptothecin (screen for TDP1 inhibitors). AID 686979. hit rate 12% among 420,000. Potency, µM (highest dose often 46.2 µM), without a hit: top-dose activity change, negative = growth inhibition, most hits filed as inhibitors. chicken DT40 Tdp1-/-;hTDP1 cells + 20 nM CPT, ATP luminescence, 48 h; also: potency is read from the fitted curve at half-maximal effect; nearly all actives have a fitted effect of over 55% in size
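Chicken DT40 Tdp1-/- cells complemented with human TDP1, 400 cells/well, exposed to compounds plus 20 nM camptothecin for at least 48 h at 37 C; viability read as ATP content by CellTiter-Glo luminescence.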
HT1080 IDH1KD tx: kills HT-1080 cells with IDH1 knockdown | HT-1080 IDH1 knockdown viability, ATP luminescence, 48 h | Potency, µM (doses to about 46.1 µM), inactives show top-dose activity, negative = toxicity, actives largely listed as cytotoxic | hit rate 2% among 360,000 | AID 686971;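 also: potency is read from the fitted curve at half-maximal effect; 0% = DMSO wells and -100% = cell-free medium wells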
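Luminescent ATP read-out (CellTiter-Glo, 10 min at room temperature) after 48 h compound exposure at 37 °C gave viability of IDH1-knockdown HT-1080 cells. Activity was normalised to DMSO and cell-free wells, then fitted as concentration-response curves.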
IL-1B inflam inh: inhibitors of inflammasome signaling (IL-1 beta secretion); THP-1 LPS/ATP IL-1B secretion, AlphaLISA, 16 h; hits give low values; hit rate 4.7% among 360,000; activity change, % at 57.5 µM; AID 743279; in the data active = activity change below about -50%; inconclusive = mostly about -30% to -49%
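Secreted IL-1B measured by AlphaLISA bead assay after 16 h compound exposure of THP-1 cells; compounds (final up to 57.5 uM) added 1 h before LPS (250 ng/mL) and ATP (1.25 mM) stimulation; lower signal means less secretion.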
HT1080NT lethal: kills 2HG-producing HT-1080-NT fibrosarcoma cells; HT-1080-NT fibrosarcoma viability, CellTiter-Glo ATP luminescence, 48 h; Potency, µM (doses to about 46.1 µM), without a hit: top-dose activity, negative = less viability, most hits filed as cytotoxic; AID 686970; hit rate 1.6% among 360,000;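 also: NT is the 2HG producing partner of a matched IDH1 knockdown line; potency is read from the fitted curve at half-maximal effect; 0% = DMSO-treated cells and -100% = media-only wells without cells; nearly all actives have a fitted effect of over 55% in size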
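Viability of the 2HG-overproducing fibrosarcoma line after 48 hours of compound exposure at 37 degrees C was determined by luminescence with CellTiter-Glo, and concentration-effect curves were then fitted and categorized.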
Active calls of the source: *; [ ] = dose if it differs, or a comment. An excerpt weighted towards active compounds, which were near 19% of everything screened. Unless noted, calls follow the shape of the dose curve; as a rule, active = well fitted curve in the direction sought with a large enough effect; inconclusive = small, poorly fitted or top-dose-only effect, or another doubt; inactive = no such curve, though single readings can be large; an effect the other way counts as inactive or inconclusive. Unless noted, % is scaled to controls: 0 for no effect and ±100 for the full control effect.

Results for O=[N+]([O-])c1ccc(CN2CCN(Cc3c[nH]c4ccccc34)CC2)cc1 ?
DT40 TDP1 no CPT: inconclusive; DT40 TDP1 CPT: inconclusive; HT1080 IDH1KD tx: inconclusive; IL-1B inflam inh: -69*; HT1080NT lethal: -30%

How did COC(=O)c1c(NC(=O)Cc2ccccc2)sc2c1CCN(C(C)C)C2 do in these assays?
DT40 TDP1 no CPT: inconclusive; DT40 TDP1 CPT: inconclusive; HT1080 IDH1KD tx: -5%; IL-1B inflam inh: inconclusive; HT1080NT lethal: -15%

Results for Cc1nc2ccccc2nc1N/N=C/c1ccc(O)cc1 ?
DT40 TDP1 no CPT: 0%; DT40 TDP1 CPT: -3%; HT1080 IDH1KD tx: 5%; IL-1B inflam inh: 5; HT1080NT lethal: 2%

What do the screens show for `CCOc1ccccc1CN(CCc1ccc2c(c1)OCO2)Cc1ccccn1`?
DT40 TDP1 no CPT: 16µM*; DT40 TDP1 CPT: inconclusive; HT1080 IDH1KD tx: inconclusive; IL-1B inflam inh: -10; HT1080NT lethal: -25%

Results for COc1ccc(Cn2c(C(=O)O)c(CNCc3ccc(SC)cc3)c3ccc(OC)cc32)cc1 ?
DT40 TDP1 no CPT: 5.8µM*; DT40 TDP1 CPT: 5.2µM*

How did O=C(/C=C/c1ccc(O)c(O)c1)c1ccccc1O do in these assays?
DT40 TDP1 no CPT: inconclusive; DT40 TDP1 CPT: 12µM*; HT1080 IDH1KD tx: -24%; IL-1B inflam inh: -93*; HT1080NT lethal: -7%

Results for O=[N+]([O-])c1cccc(-c2nc3ccc([N+](=O)[O-])cc3[nH]2)c1 ?
DT40 TDP1 no CPT: 21µM*; DT40 TDP1 CPT: 10µM*; HT1080 IDH1KD tx: 5%; IL-1B inflam inh: -16; HT1080NT lethal: 5%

How did Cc1ccc(Nc2nc(CSc3nnc(-c4ccccc4C)n3C)cs2)cc1 do in these assays?
DT40 TDP1 no CPT: inconclusive; DT40 TDP1 CPT: inconclusive; HT1080 IDH1KD tx: -13%; IL-1B inflam inh: inconclusive; HT1080NT lethal: -6%

Results for COc1ccc(Cc2nnc(SCC(=O)Nc3c(C)cccc3C)[nH]c2=O)cc1 ?
DT40 TDP1 no CPT: 9.2µM*; DT40 TDP1 CPT: inconclusive; HT1080 IDH1KD tx: 0%; IL-1B inflam inh: 7; HT1080NT lethal: -5%

How did Cc1cc(/C=C2\SC(=S)N(C)C2=O)c(C)n1-c1cccc(O)c1 do in these assays?
DT40 TDP1 no CPT: inconclusive; DT40 TDP1 CPT: 23µM*; HT1080 IDH1KD tx: -8%; IL-1B inflam inh: 0; HT1080NT lethal: -11%

Results for Cc1ccc(-c2csc3ncnc(Oc4ccc5c(C)cc(=O)oc5c4)c23)cc1 ?
DT40 TDP1 no CPT: inconclusive; DT40 TDP1 CPT: 18µM*; HT1080 IDH1KD tx: 9%; IL-1B inflam inh: 28; HT1080NT lethal: 3%

What do the screens show for `Nc1ccc(Nc2ccccc2N)cc1`?
DT40 TDP1 no CPT: 10µM*; DT40 TDP1 CPT: 5.2µM*; HT1080 IDH1KD tx: inconclusive; IL-1B inflam inh: 6; HT1080NT lethal: inconclusive

Results for COc1ccc2[nH]c(=O)c(CN(Cc3cccs3)S(=O)(=O)c3c(C)ccc4nsnc34)cc2c1 ?
DT40 TDP1 no CPT: 18µM*; DT40 TDP1 CPT: 4.1µM*; HT1080 IDH1KD tx: inconclusive; IL-1B inflam inh: inconclusive; HT1080NT lethal: -24%

What do the screens show for `O=[N+]([O-])c1ccc2nc(-[n+]3c(-c4ccccc4)cc(-c4ccccc4)cc3-c3ccccc3)[nH]c2c1`?
DT40 TDP1 no CPT: 21µM*; DT40 TDP1 CPT: 23µM*; HT1080 IDH1KD tx: -13%; IL-1B inflam inh: inconclusive; HT1080NT lethal: -1%

What do the screens show for `CC(=O)NC1=NN(C(C)=O)C(C)(c2ccc(Br)cc2)S1` (configuration not stated)?
DT40 TDP1 no CPT: inconclusive; DT40 TDP1 CPT: -20%; HT1080 IDH1KD tx: 18µM*; IL-1B inflam inh: 45; HT1080NT lethal: inconclusive

What do the screens show for `N#Cc1nn(-c2ccccc2)nc1N1CCCCC1`?
DT40 TDP1 no CPT: -12%; DT40 TDP1 CPT: -3%; HT1080 IDH1KD tx: -5%; IL-1B inflam inh: -20; HT1080NT lethal: -1%

Results for S=C(NNc1ccnc2cc(Cl)ccc12)Nc1ccc(Cl)cc1Cl ?
DT40 TDP1 no CPT: 3.7µM*; DT40 TDP1 CPT: 4.6µM*; HT1080 IDH1KD tx: -10%; IL-1B inflam inh: -86*; HT1080NT lethal: inconclusive

Results for O=C(CN1C(=O)NC2(CCc3ccccc32)C1=O)c1ccc(Cl)cc1 (configuration not stated) ?
DT40 TDP1 no CPT: inconclusive; DT40 TDP1 CPT: -8%; HT1080 IDH1KD tx: -8%; IL-1B inflam inh: -7; HT1080NT lethal: -12%

What do the screens show for `CCOC(=O)c1ccc(N2CCN(c3ccc(F)cc3)CC2)c(NC(=O)Nc2ccc(CC)cc2)c1`?
DT40 TDP1 no CPT: -5%; DT40 TDP1 CPT: -8%

Results for O=C(C(=O)N1CCC(Cc2ccccc2)CC1)c1ccccc1Br ?
DT40 TDP1 no CPT: inconclusive; DT40 TDP1 CPT: inconclusive; HT1080 IDH1KD tx: -17%; IL-1B inflam inh: -9; HT1080NT lethal: -7%

What do the screens show for `Cc1cc2nn(-c3ccc(Cl)cc3)nc2cc1N`?
DT40 TDP1 no CPT: -17%; DT40 TDP1 CPT: 8%; HT1080 IDH1KD tx: 2%; IL-1B inflam inh: 15; HT1080NT lethal: 1%

What do the screens show for `CCCCOc1ccccc1C1CC(=O)NC2=C1C(=O)CCC2` (configuration not stated)?
DT40 TDP1 no CPT: 1.6µM*; DT40 TDP1 CPT: 1.6µM*; HT1080 IDH1KD tx: 1.6µM*; IL-1B inflam inh: 30; HT1080NT lethal: 2.3µM*

How did COc1ccc2c(c1)c(=O)oc1cc(OCC(=O)N3CCCC(C)C3)ccc12 (configuration not stated) do in these assays?
DT40 TDP1 no CPT: 13µM*; DT40 TDP1 CPT: inconclusive; HT1080 IDH1KD tx: 0%[9.24 µM]; IL-1B inflam inh: -1; HT1080NT lethal: -19%

What do the screens show for `CCOc1ccccc1N(CC)C(=O)c1nn(C)c2c1CSc1ccccc1-2`?
DT40 TDP1 no CPT: inconclusive; DT40 TDP1 CPT: 26µM*; HT1080 IDH1KD tx: -10%; IL-1B inflam inh: 0; HT1080NT lethal: -1%

How did CCS/C(N)=N/N=C/c1cc(C)ccc1O do in these assays?
DT40 TDP1 no CPT: 0.82µM*; DT40 TDP1 CPT: 0.58µM*; HT1080 IDH1KD tx: inconclusive; IL-1B inflam inh: -55*; HT1080NT lethal: -3%

What do the screens show for `O=C(NC(=S)NNC(=O)[C@H]1C[C@@H]1c1ccccc1)c1cccc(F)c1`?
DT40 TDP1 no CPT: -13%; DT40 TDP1 CPT: -29%; HT1080 IDH1KD tx: 13%; IL-1B inflam inh: 31; HT1080NT lethal: -7%

Results for COCCNC(=O)CN(c1ccc(C)cc1)S(=O)(=O)c1ccccc1 ?
DT40 TDP1 no CPT: -14%; DT40 TDP1 CPT: 10%; HT1080 IDH1KD tx: 22%; IL-1B inflam inh: 4; HT1080NT lethal: 11%

How did Cn1c(SCC(=O)c2ccccc2)nnc1-c1cccnc1 do in these assays?
DT40 TDP1 no CPT: -2%; DT40 TDP1 CPT: -4%; HT1080 IDH1KD tx: 5%; IL-1B inflam inh: -6; HT1080NT lethal: 1%

Results for CC(=O)c1cccc(N2C(=NC(=O)C3CC3)SC3CS(=O)(=O)CC32)c1 (configuration not stated) ?
DT40 TDP1 no CPT: 6%; DT40 TDP1 CPT: 3%; HT1080 IDH1KD tx: 6%; IL-1B inflam inh: -5; HT1080NT lethal: 5%
